# Source: PubChem BioAssay
# Shown are actives, neighbours in structure and some others; about 12% of the full set was active somewhere.
# HP1b binding inh: blocks HP1-beta chromodomain binding to methylated histone tails | AlphaScreen HP1-beta / biotin-H3K9me3 peptide binding | Potency, µM (titrated, usually from 114 µM), actives largely listed as inhibitors | 390,000 tested, 0.56% active; also: nearly all actives have a fitted effect of over 70% in size
#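 HP1-beta protein (50 nM final) preincubated 30 min at room temperature with biotinylated H3(1-18)K9me3 peptide (50 nM) in PBS pH 7.4, 0.01% Tween-20, then compound added for 30 min. AlphaScreen streptavidin donor/nickel chelate acceptor beads (10 ug/mL final), 30 min dark, luminescence read.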
# G9a inh: G9a (human) methyltransferase inhibition; Q96KQ7; G9a H3K9 monomethylation, AlphaScreen, 2 h; Potency, µM (titrated, usually from 102 µM), actives largely listed as inhibitors; 350,000 tested, 8.8% active; also: nearly all actives have a fitted effect of over 75% in size
#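 AlphaScreen read-out: biotin-H3K9 peptide (500 nM) methylation by 20 nM enzyme with 20 uM SAM, 2 h at room temperature after 15 min compound preincubation; anti-monomethyl H3K9 antibody plus donor/acceptor beads, 10 min dark.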
# BAZ2B inh: blocks human BAZ2B. Potency, µM (doses to about 114 µM), usual class: inhibitors. Q9UIF8. AlphaScreen BAZ2B-H3K14Ac peptide displacement. 360,000 tested, 4.4% active; also: nearly all actives have a fitted effect of over 60% in size
#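 Protein-peptide AlphaScreen: BAZ2B 50 nM, b-H3K14Ac 50 nM, 1x PBS pH 7.4 + 0.01% Tween-20. Preincubation 30 min RT; cpd 30 min RT (top 110 uM); beads 20 min RT, light-protected.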
# PLK1 PBD block: blocks phosphopeptide binding to human PLK1 polo-box domain | P53350 | Plk1 PBD binding of FITC phosphopeptide, fluorescence polarization | Potency, µM, actives largely listed as inhibitors | 360,000 tested, 2.8% active | AID 720504; also: series mostly up to about 57 µM; nearly all actives have a fitted effect of over 65% in size
# PI5P4K alpha inh: blocks human PI5P4K alpha kinase activity | P48426 | PI5P4Kalpha enzyme, ADP-Glo luminescence, 60 min; stronger effect = lower value | max response, % | 330,000 tested, 1.2% active; active = max response of -50% or lower; inconclusive = between -30% and -50%; inactive = -30% or higher; also: value at the top dose of about 77 µM
#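 Quantitative HTS of the MLSMR library against PI5P4Kalpha with substrate. ATP added last at 5 microM final; room temperature, 60 minutes. Remaining ATP depleted, ADP converted and read as luminescence.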
# JMJD2A Tudor inh: JMJD2A Tudor domain (human) inhibition. O75164. AlphaScreen JMJD2A-Tudor / H3K4me3 peptide binding. Potency, µM (top dose mostly 114 µM), actives largely listed as inhibitors. 390,000 tested, 4.4% active. AID 504339; also: nearly all actives have a fitted effect of over 50% in size
# Target sequence (O75164 whole entry, looked up, the tested form may be a part): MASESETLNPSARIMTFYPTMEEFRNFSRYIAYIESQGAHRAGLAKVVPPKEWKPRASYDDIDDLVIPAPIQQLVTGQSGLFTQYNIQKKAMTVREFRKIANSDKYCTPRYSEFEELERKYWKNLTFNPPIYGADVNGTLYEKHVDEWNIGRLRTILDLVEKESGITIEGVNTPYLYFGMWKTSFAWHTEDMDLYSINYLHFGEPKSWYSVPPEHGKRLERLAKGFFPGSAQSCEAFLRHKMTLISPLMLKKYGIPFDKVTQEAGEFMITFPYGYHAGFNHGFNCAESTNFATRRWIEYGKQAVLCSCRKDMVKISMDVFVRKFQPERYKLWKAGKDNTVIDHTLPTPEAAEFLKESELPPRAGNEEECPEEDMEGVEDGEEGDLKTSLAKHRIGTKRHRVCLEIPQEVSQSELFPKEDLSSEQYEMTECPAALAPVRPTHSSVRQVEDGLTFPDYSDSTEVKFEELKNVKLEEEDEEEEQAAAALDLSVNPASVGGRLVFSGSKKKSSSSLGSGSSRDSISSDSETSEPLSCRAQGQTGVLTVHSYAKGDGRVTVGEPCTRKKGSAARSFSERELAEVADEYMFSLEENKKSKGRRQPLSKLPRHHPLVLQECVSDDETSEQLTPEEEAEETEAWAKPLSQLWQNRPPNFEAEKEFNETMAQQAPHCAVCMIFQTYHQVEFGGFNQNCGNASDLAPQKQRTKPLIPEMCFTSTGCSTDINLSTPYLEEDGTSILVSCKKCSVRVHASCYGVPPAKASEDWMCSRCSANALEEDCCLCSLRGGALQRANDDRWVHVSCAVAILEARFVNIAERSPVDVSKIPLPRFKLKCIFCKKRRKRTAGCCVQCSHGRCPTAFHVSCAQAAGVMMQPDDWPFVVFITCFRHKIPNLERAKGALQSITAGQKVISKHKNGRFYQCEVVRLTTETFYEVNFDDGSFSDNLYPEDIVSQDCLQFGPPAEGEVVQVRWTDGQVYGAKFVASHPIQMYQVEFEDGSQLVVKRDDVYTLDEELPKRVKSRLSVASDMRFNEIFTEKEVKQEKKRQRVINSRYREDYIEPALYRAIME
# Numbers stand for hits; i = inactive; ? = inconclusive; nt = not tested or not shown; [ ] = another dose, or the depositor's remark. Unless noted, calls follow the shape of the dose curve; as a rule, active = well fitted curve in the direction sought with a large enough effect; inconclusive = small, poorly fitted or top-dose-only effect, or another doubt; inactive = no such curve, though single readings can be large; an effect the other way counts as inactive or inconclusive.
SMILES,HP1b binding inh,G9a inh,BAZ2B inh,PLK1 PBD block,PI5P4K alpha inh,JMJD2A Tudor inh
CC[C@H](C)C1NC(=O)[C@H](CC(=O)O)NC(=O)c2cc([N+](=O)[O-])cc(I)c2NCCC(C(N)=O)NC1=O (stereo partly drawn),i,?,i,i,i,i
CCN(CC)CCN1C(=O)C(=O)/C(=C(/O)c2cccc(OC)c2)C1c1ccccn1 (stereo not drawn),i,?,?,i,i,?
Cn1c(=O)c2[nH]c(=O)cnc2n(C)c1=S,i,50µM,i,30µM,i,i
COCCn1c(SCC(=O)c2ccc(F)cc2)nnc1C(C)C,i,?,i,?,i,45µM
COc1ccc2[nH]cc(CCNc3ncncc3-c3ccoc3)c2c1,nt,i[0.501 µM],nt,nt,nt,nt
O=C(NCc1cccc(Br)c1)c1ccc(NC(=O)N2CCCCc3ccccc32)cc1,i,i,i,nt,nt,i
CN1/C(=C\C(=O)c2cccnc2)Sc2ccccc21,i,28.2µM,i,i,i,i
O=C(O)c1ccc(Nc2ncnc3ccccc23)cc1,i,i,i,i,i,i
CCN(CC)c1ccc(NC(=O)c2ccccc2Br)cc1S(=O)(=O)Nc1ccccc1OC,6.3µM,1.3µM,?,1.5µM,?,18µM
Cc1cccc(OCC(=O)OC(C)CN2CCCCC2)c1 (stereo not drawn),i,nt,i,i,i,i
O=C(N/N=C/c1ccc2c(c1)OCO2)c1cc(-c2ccco2)nc2ccccc12,i,i,i,i,-55,i
Cc1cc(Br)ccc1NC(=O)c1c(C)oc2ncnc(N3CCCCC3)c12,i,i,i,nt,nt,i
CCc1nnc(NC(=O)c2ccc(S(=O)(=O)N3CCCC(C)C3)cc2)o1 (stereo not drawn),i,i,89µM,i,i,i
CCOC(=O)CSc1nnc(-c2cccc(Cl)c2)n1CC,i,i,nt,i,i,i
Cn1nnnc1SCC(=O)Nc1nc2c(s1)CCCC2,i,i[12.7 µM],i,i,nt,i
COCCC(=O)N1CCC(Oc2ccc(C(=O)N(C)C(C)c3ccon3)cc2)CC1 (stereo not drawn),i,i,i,26.7µM,i,?
CCOc1ccc(C(=O)CCC(=O)N2CCN(c3ccc(O)cc3)CC2)cc1,i,nt,nt,i,i,i
Clc1cccc(Nc2nc(N3CCOCC3)nc(N3CCOCC3)n2)c1,i,50µM,i,i,i,i
CCOC(=O)CNS(=O)(=O)c1cc(-c2nn(C)c(=O)c3ccccc23)ccc1C,i,?,56.2µM,i,?,?
COc1ccc(NC(=O)C2CCN(S(=O)(=O)c3c(C)noc3/C=C/c3ccco3)CC2)cc1,i,i,nt,nt,nt,10µM
O=c1cnc2cc([N+](=O)[O-])ccc2[nH]1,i,?,i,i,i,i
COc1ccc(NC(=O)CSc2nc3c([nH]c4ccccc43)c(=O)n2-c2ccccc2)c(OC)c1,i,i,i,nt,nt,i
O=C(O)c1cccc(CSc2nc(-c3ccccc3)cc(C(F)(F)F)n2)c1,i,i,i,?,i,i
COC(=O)COc1ccc(-c2nccc(-c3ccc(Br)cc3)n2)cc1,i,i,i,9.5µM,i,16µM
CCOC(=O)NC(=O)CSc1nc(-c2ccc(C)c(C)c2)cn1-c1ccccc1,?,7.9µM,35µM,i,i,?
SMILES,HP1b binding inh,G9a inh,BAZ2B inh,PLK1 PBD block,PI5P4K alpha inh,JMJD2A Tudor inh
CNC(=O)C1CCN(S(=O)(=O)c2c(C)noc2/C=C/N(C)C)CC1,i,i,i,27µM,i,?
COc1cc(NC(=O)NC(C)(C(F)(F)F)C(F)(F)F)cc(OC)c1OC,i,50.1µM,i,i,i,i
N#Cc1ccsc1NC(=O)CCS(=O)(=O)c1ccccc1,i,45µM,i,?,i,i
CCC(C(=O)NC(C)(C)C)n1c(C(c2ccccc2)c2ccccc2)nc2ccccc21 (stereo not drawn),nt,nt,nt,i,i,nt
CC(C)(C)c1cn(-c2ccccc2)c(=S)[nH]1,i,7.94µM,?,i,i,22.4µM
COc1ccc2c(-c3ccccc3)cc(=S)[nH]c2c1,i,?,i,?,i,i
CSc1nc2ccc(NC(=O)c3ccc(=O)[nH]c3)cc2s1,i,50.1µM,i,i,i,i
COc1ccc(CNC(=O)c2ccc(Cn3cc(Br)cn3)o2)cc1,i,i,i,i,i,i
CCOc1cc(CNC(=O)Cn2c(=O)c3cccn3c3ccc(F)cc32)cc(OCC)c1OCC,i,i,i,nt,nt,i
S=c1[nH]nc(Cn2nnc3ccccc32)n1-c1ccccc1,i,32µM,i,i,i,6.3µM
CCN(CC)c1ccc(NC(=O)c2ccc(=O)[nH]c2)cc1S(=O)(=O)Nc1ccccc1OC,?,2.5µM,nt,4.7µM,?,?
COc1ccc(NC(=O)c2ccco2)cc1NC(=O)c1cc(Br)ccc1Cl,i,i,i,nt,nt,i
COc1cc(/C=C2\SC(c3ccc(C)cc3)=NC2=O)ccc1O,?,11µM,22µM,i,nt,28µM
COC(=O)c1ccccc1NC(=O)N1CCN(Cc2ccco2)CC1,i,i,?,i,i,i
CCCCOc1ccc(C(=O)N/C(=C/C=C/c2ccccc2)C(=O)NC)cc1,i,i,i,i,i,i
COc1ccc2c(c1)-c1nc(NC(=O)c3cccs3)sc1CC2,i,?,i,i,i,i
CCCOc1cccc(C2c3c(oc4ccc(F)cc4c3=O)C(=O)N2CCCN2CCOCC2)c1 (stereo not drawn),i,i,i,nt,nt,i
COc1cccc(-n2c(=O)c3c(C)c(C(=O)N(C)C)sc3n(Cc3ccc(F)cc3Cl)c2=O)c1,i,i,i,nt,nt,i
CCCNc1nc(C)c(C(C)=O)cc1C#N,i,i,50.1µM,i,i,i
CC(C)C[C@H](NC(=O)c1nc[nH]c1C(=O)NC1CCNCC1)C(=O)OC(C)(C)C,i,?,79.4µM,i,i,?
O=C(O)c1[nH]c2ccccc2c1C(c1ccccc1)c1c(C(=O)O)[nH]c2ccccc12,i,i,i,26.7µM,i,i
CCn1c(=O)c2[nH]c(Cl)nc2n(CC)c1=O,nt,nt,nt,i,i,nt
